Measured values from PubChem BioAssay AID504651 (National Center for Advancing Translational Sciences (NCATS), 2011).
Out of some 360,000 compounds screened, about 130 (0.036%) were called active. No stated cut-off is given here; in the data, active means potentiation above about 30%; inactive means the rest. This excerpt belongs to a sample that is enriched for actives.

target: D(1A) dopamine receptor (Homo sapiens) (UniProt P21728); test: Potentiators of Human D1 Dopamine Receptor: qHTS; settings: HEK293 TREx D1 cells, calcium flux, dopamine EC20 potentiation; at 10 µM; hits give high values; further: 0% is about no effect
Sequence (P21728 whole entry, looked up): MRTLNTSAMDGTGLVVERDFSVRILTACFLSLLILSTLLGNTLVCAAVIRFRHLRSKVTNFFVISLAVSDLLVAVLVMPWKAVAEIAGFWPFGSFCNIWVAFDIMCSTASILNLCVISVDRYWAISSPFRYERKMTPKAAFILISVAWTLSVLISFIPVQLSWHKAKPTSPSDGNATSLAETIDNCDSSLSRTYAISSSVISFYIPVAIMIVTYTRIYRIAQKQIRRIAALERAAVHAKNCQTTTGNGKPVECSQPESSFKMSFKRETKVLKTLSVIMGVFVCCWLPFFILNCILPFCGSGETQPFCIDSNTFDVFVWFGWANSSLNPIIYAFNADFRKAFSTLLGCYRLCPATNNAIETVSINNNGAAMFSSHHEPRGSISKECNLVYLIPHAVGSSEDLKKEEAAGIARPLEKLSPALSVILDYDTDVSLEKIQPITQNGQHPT
Text: Dopamine receptors (DARs) are involved in the etiology and/or therapy of a number of neuropsychiatric and endocrine disorders. For instance, all receptor-based antiparkinsonian drugs work via stimulating the D1 DAR subtype whereas all FDA-approved antipsychotic agents are antagonists of this receptor. […] There are three different types of allosteric modulators that we are seeking, two of which will stimulate or augment receptor signaling, allosteric agonists and potentiators, while the third, allosteric antagonists, will attenuate receptor signaling. The present primary screening assay measures compound potentiation of an EC20 dopamine response by tracking calcium flux in a […], inducible Hek293 Trex D1 cell line.
NIH Chemical Genomics Center [NCGC]
NIH Molecular Libraries Probe Centers Network [MLPCN]
Assay Submitter (PI): David Sibley
Freshly passaged cells are plated in 1536 well black, clear bottom plates at a density of 4000 cells/well in 3 ul of complete media containing 1x tetracycline inducer. After an overnight incubation at 30 C in 5% CO2, cells are loaded with 2 ul of the no wash Calcium Assay Kit (ABD Bioquest) and incubated at room temperature for 30 to 90 minutes. A 10 cycle (1 second/cycle) baseline measurement is taken and then the FDSS online 1536 pintool delivers 23 nl of compound library (as well as dopamine controls) to the plate. The plate is measured for kinetically at 1 cycle/sec for 180 seconds and is considered to be the agonist portion of the assay (eg, compounds which activate a positive calcium response during this portion are flagged as potential agonists). Following the 180 second read, 1 ul of an EC20 of dopamine is delivered by an onboard pipette head. Measurements are taken kinetically for an additional 180 seconds.

| SMILES | potentiation |
| --- | --- |
| CNC(=O)O/N=C(\N)Cc1csc2ccccc12 | -9.15% (inactive) |
| O=C1C2(Cl)C3(Cl)C4(Cl)C(Cl)(Cl)C5(Cl)C3(Cl)C1(Cl)C5(Cl)C24Cl (stereo not given) | 54.8% (active) |
| COP(=O)(NS(=O)(=O)c1ccccc1)OC | -2.85% (inactive) |
| Clc1cccc(Cl)c1Cl | -1.55% (inactive) |
| Cc1cccc(-n2c(O)c(C=NC34CN5CN(CN(C5)C3)C4)c(=O)[nH]c2=O)c1 | -1.15% (inactive) |
